The values that follow come from PubChem BioAssay (NCATS).

“And” between values parts separate entries of the source, which are not always exact repeats. Identical values can stand only once. Results filed as inconclusive are left out. Some compounds were tested as several samples or in several runs, with calls that do not always agree. The source made the active and inactive calls. Calls come from the whole dose curve; as a rule, active = well fitted curve in the direction sought with a large enough effect; inconclusive = small, poorly fitted or top-dose-only effect, or another doubt; inactive = no such curve, though single readings can be large; an effect the other way counts as inactive or inconclusive.
% is set by controls: 0 for no effect and ±100 for the full control effect; potency is the fitted concentration of half-maximal effect.

One experiment is described as follows: Cell Viability qHTS for small molecule stabilizers of the endoplasmic reticulum resident proteome (AID 1508629).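 Note: compound exposure about 46 h in total before the viability read.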 Particulars: cell viability counter-screen, 100 nM thapsigargin for final 4 h. An excerpt: Assay Provider: Brandon K. Harvey Ph.D.
National Institute on Drug Abuse, National Institutes of Health, Baltimore, MD
Endoplasmic reticulum (ER) dysregulation is associated with human pathologies including neurodegenerative, cardiovascular, muscular, and diabetic conditions. Maintenance of ER calcium is critical for functions of the ER and its depletion can lead to loss of ER resident proteins, in a process termed exodosis. Therapeutic compounds capable of attenuating the redistribution of ER proteins under pathological conditions may slow or stop disease progression. To identify such compounds, we performed a quantitative high-throughput screen (qHTS) using the SERCaMP assay, which monitors secretion of ER resident proteins triggered by calcium depletion.
SERCaMP was initially developed as a reporter of ER calcium homeostasis using a Gaussia luciferase with a modified signal peptide and carboxy-terminus (GLuc-SERCaMP), modifications that confer secretion of the reporter in response to ER calcium depletion (Henderson et al., 2014). The assay was used to screen 9,501 compounds, including a collection of drugs approved by the FDA (US), EMA (EU), NHI (Japan), and HC (Canada) regulatory agencies (Huang et al., 2011). Since the SERCaMP reporter reflects the exodosis phenomenon (Trychta et al., 2018a), compounds identified in the screen have the potential to prevent exodosis by different mechanisms such as stabilizing ER calcium or augmenting ERS retrieval.
1. Henderson, M.J., Wires, E.S., Trychta, K.A., Richie, C.T., and Harvey, B.K. (2014). SERCaMP: a carboxy-terminal protein modification that enables monitoring of ER calcium homeostasis. Mol Biol Cell 25, 2828-2839.
2. Huang, R., Southall, N., Wang, Y., Yasgar, A., Shinn, P., Jadhav, A., Nguyen, D.T., and Austin, C.P. (2011). The NCGC pharmaceutical collection: a comprehensive resource of clinically approved drugs enabling repurposing and chemical genomics. Sci Transl Med 3, 80ps16.
3. Trychta, K.A., Back, S., Henderson, M.J., and Harvey, B.K. (2018a). KDEL Receptors Are Differentially Regulated to Maintain the ER Proteome under Calcium Deficiency. Cell Rep 25, 1829-1840 e1826.
SEQUENCE No. (1, 2, 3, etc.); […] (e.g., Cells, Incubation, Reagent, etc.); VALUE and DESCRIPTION.
1; Reagent; 5 uL; 1000 SH-SY5Y cells per wells
3; Compound; 23 nL; Control inhibitor / compound library
5; Reagent; 100 nM; Thapsigargin
7; Reagent; 5 uL; CellTiter-Glo (Promega)
8; Time; 10 min; room temperature
9; Detection; Luminescence; ViewLux imaging system
NOTES (numbers refer to sequence above)
1; SH-SY5Y human neuroblastoma cells stably expressing GLuc-SERCaMP (SH-SY5Y-GLuc-ASARTDL) cells were seeded in 1,536 well white tissue culture treated plates (Corning, Cat# 7464) in DMEM-high glucose-sodium pyruvate (ThermoFisher Scientific, Cat #10569) supplemented with 10% bovine growth serum (Hyclone), 10 U/ml penicillin (Gibco), 10 ug/ml streptomycin (Gibco), and 20 mM HEPES.
2; Assay plates were incubated for 5 hr at 37C in a humidified incubator containing 5% CO2.
3; qHTS libraries (23 nl, final concentrations of 1.53 uM, 7.67 uM, 38.3 uM) or controls (neutral control: DMSO, positive control: dantrolene) were added using a Kalypsis pin-tool Robotic System equipped with 1536 pinheads.
4; Cells were then incubated for 42 hours at 37C, 5% CO2.
5; Thapsigargin was added at 100 nM to deplete ER calcium stores.
6; Cells were incubated for 4 hr (37C, 5% CO2).
7; Cell viability was measured using the CellTiter-Glo Luminescent Cell Viability Assay (Promega). Briefly, an equal volume of reagent was added to each well. Plates were rotated for 2 min.
8; Assay plates were incubated for 10 min at room temperature.
9; Luminescence was measured using a ViewLux CCD imaging system (Perkin Elmer) equipped with clear filters.
On the technique in general: Quantitative high-throughput screening tests each substance at several concentrations.
Turning to `Oc1c(Cl)cc(Cl)c2cccnc12`, the Potency was 20 µM (active).

`S=P(N1CC1)(N1CC1)N1CC1`: the max response is 22.2% (inactive).

In the case of `CO[C@@H]1[C@@H](OC(N)=O)[C@@H](O)[C@H](Oc2ccc3c(O)c(NC(=O)c4ccc(O)c(CC=C(C)C)c4)c(=O)oc3c2C)OC1(C)C`, the max response was 49.1% (inactive).

Consider `COc1c(N2CCNC(C)C2)c(F)cc2c(=O)c(C(=O)O)cn(C3CC3)c12` (stereo not given), for which the max response was -1.18% (inactive) and 19.6% (inactive).

On to `CCOc1cc(N)c(Cl)cc1C(=O)NCC1CN(Cc2ccc(F)cc2)CCO1` (stereo not given), for which the max response is -7.94% (inactive).

On to `CCn1cc(C(=O)O)c(=O)c2cc(F)c(N3CCNCC3)nc21`, for which the max response is 28.2% (inactive).

A further experiment is described as follows: Primary qHTS for small molecule stabilizers of the endoplasmic reticulum resident proteome: Secreted ER Calcium Modulated Protein (SERCaMP) assay (AID 1508630). The following applies: SH-SY5Y GLuc-SERCaMP (Gaussia luciferase released on ER calcium loss) secretion, thapsigargin, luminescence; series mostly up to 38.4 µM; activity change, negative = inhibition: at the top concentration. The gist of the method:
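GLuc-SERCaMP-expressing SH-SY5Y cells, pretreated 16 h with compound, are challenged with thapsigargin to empty ER calcium stores; after 4 h, coelenterazine is added directly to the medium and luminescence is imaged.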
For `Oc1c(Cl)cc(Cl)c2cccnc12`, the “activity change, negative = inhibition” value is -58.9% (inactive).

On to `Cc1ncc([N+](=O)[O-])n1CCO`, for which the “activity change, negative = inhibition” value was -15.2% (inactive).

In the case of `CO[C@@H]1[C@@H](OC(N)=O)[C@@H](O)[C@H](Oc2ccc3c(O)c(NC(=O)c4ccc(O)c(CC=C(C)C)c4)c(=O)oc3c2C)OC1(C)C`, the Potency was 31.6 µM (active) and inactive.

Regarding `COc1c(N2CCNC(C)C2)c(F)cc2c(=O)c(C(=O)O)cn(C3CC3)c12` (stereo not given), the Potency is 20 µM (active).

Regarding `Cc1ccnc2c1NC(=O)c1cccnc1N2C1CC1`, the Potency result is “inactive”.

Take `CCOc1cc(N)c(Cl)cc1C(=O)NCC1CN(Cc2ccc(F)cc2)CCO1` (stereo not given): the “activity change, negative = inhibition” value is 45.3% (inactive).

Take `CCn1cc(C(=O)O)c(=O)c2cc(F)c(N3CCNCC3)cc21`: the “activity change, negative = inhibition” value is 2.27% (inactive).

Consider `CN1CCN(c2c(F)cc3c(=O)c(C(=O)O)cn(CCF)c3c2F)CC1`, for which the Potency result is “inactive”.

Turning to `CC(=O)[C@H]1CC[C@H]2[C@@H]3CC=C4C[C@@H](O)CC[C@]4(C)[C@H]3CC[C@]12C`, the Potency result was “inactive”.
